Source: PubChem BioAssay (NCATS)
Records with an inconclusive call do not appear. Active and inactive are the calls of the source. Unless noted, the call rests on the fitted dose curve; in most records, active means well fitted curve in the direction sought with a large enough effect; inconclusive means small, poorly fitted or top-dose-only effect, or another doubt; inactive means no such curve, though single readings can be large; an effect the other way counts as inactive or inconclusive.

Experiments:
[1] = Counterscreen qHTS for small molecule stabilizers of the endoplasmic reticulum resident proteome: GLuc-NoTag assay (AID 1508627);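 further: 0% = thapsigargin alone and -100% = DMSO vehicle control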
Summary of the method: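 Counterscreen line: SH-SY5Y-GLuc-NoTag cells, treated with compound 19 hr before a 4 hr, 100 nM thapsigargin calcium depletion. Secreted Gaussia luciferase in the medium was measured by luminescence after coelenterazine was added (0.07x final), with cells unlysed.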

[2] = Confirmatory qHTS for small molecule stabilizers of the endoplasmic reticulum resident proteome: Secreted ER Calcium Modulated Protein (SERCaMP) assay (AID 1508628); further: nearly all actives have a fitted effect of over 40% in size; further: potency means the concentration at half of the fitted maximal effect
Summary of the method: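 Reporter secretion upon ER calcium depletion (100 nM thapsigargin, 4 h, 37C) is measured as medium luminescence with coelenterazine, after 16 h compound pretreatment of SH-SY5Y-GLuc-SERCaMP cells; primary at three concentrations up to 38.3 uM, follow-up at 11 (up to 76.6 uM).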

[3] = Cell Viability qHTS for small molecule stabilizers of the endoplasmic reticulum resident proteome (AID 1508629); settings: cell viability counter-screen, 100 nM thapsigargin for final 4 h;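 further: human SH-SY5Y neuroblastoma cells carrying the GLuc-SERCaMP reporter; compound exposure about 46 h in total before the viability read; on the % scale 0 is the no-effect control and ±100 the full control effect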
[4] = biological target: Lysosomal acid glucosylceramidase (Homo sapiens) (UniProt P04062); assay: Glucocerebrosidase-p2 (AID 348; in the data active means potency below about 10 µM; further: potency means the concentration at half of the fitted maximal effect); settings: purified GBA, blue fluorogenic substrate, 40 min
Summary of the method: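 Normal human glucocerebrosidase (0.2 nM) with blue fluorogenic substrate (80 uM final) in citrate/phosphate pH 5.9 with 10mM sodium taurocholate, 0.01% tween-20; 40 min RT, NaOH/glycine stop; fluorescence Ex 365/Em 440; AC50 from a titration from 0.6 nM upwards.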

[5] = AP1 Signaling Pathway (AID 357; active means well fitted curve in either direction with a large enough effect, not every such curve was filed as active;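 further: ME-180 reporter cells stimulated with EGF at its EC50 level; on the % scale 0 is the no-effect control and ±100 the full control effect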); settings: ME-180 AP-1-bla reporter, EGF-induced, beta-lactamase ratio, 5 h; at 7.69 µM (top of the series) unless noted
Summary of the method: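 A ratiometric CCF4 readout (405 nm excitation; 460 and 530 nm emission) quantified AP-1-driven beta-lactamase in ME-180 cells after 5 h with compound and EC50 EGF; AC50 values were derived for activators and inhibitors.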

[6] = biological target: Cytochrome P450 1A2 (Homo sapiens) (UniProt P05177); assay: p450-cyp1a2 (AID 410; calls by dose curve; further: potency means the concentration at half of the fitted maximal effect)
Summary of the method: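 Luminescent demethylation readout: Luciferin-ME (100uM, equal to Km) turned over by 20nM CYP1A2 for 60 min at room temperature after NADPH regeneration addition, following 10 min compound preincubation. Normalization used 57 uM furafylline as full inhibition.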

[7] = biological target: Glucocorticoid receptor (Homo sapiens) (UniProt P04150); assay: GR-GFP Redistribution (AID 450;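 active means compounds whose dose series gives a full or clear partial fitted curve of increased nuclear translocation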; further: potency means the concentration at half of the fitted maximal effect); settings: U2OS GR-GFP nuclear translocation, laser cytometry, 2 h
[8] = biological target: Glucocorticoid receptor (Homo sapiens) (UniProt P04150); assay: GR-EFC Redistribution (AID 451; calls by dose curve; further: potency means the concentration at half of the fitted maximal effect); settings: CHO-K1 GR-EFC translocation, beta-gal luminescence, 2 h
Summary of the method: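 Translocation of GR-ED fusion to nuclear EA restores b-gal, read by luminescence after 1 h room-temperature detection. Engineered CHO-K1 biosensor cells, 1,000/well, exposed 2 h at 37 C to titrations up to 46 uM final.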

[9] = biological target: Mitogen-activated protein kinase 10 (Mus musculus) (UniProt Q61831); assay: JNK3 AlphaScreen Assay (AID 530; active means well fitted curve in either direction with a large enough effect, not every such curve was filed as active;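 further: kinase came from lysate of stimulated human HepG2 cells; signal reports phosphorylation of biotinylated GST-cJun 1-79 at Ser73 with 10 µM ATP; on the % scale 0 is the no-effect control and ±100 the full control effect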)
Summary of the method: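 qHTS titrations with 15 min compound pre-incubation before adding ATP (10 uM final). Read-out: AlphaScreen of Ser73-phosphorylated biotin-GST-cJun using HepG2 lysate JNK3 activated by IL-1β and TNFα.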

[10] = biological target: 3',5'-cyclic-AMP phosphodiesterase 4B (Homo sapiens) (UniProt Q07343); assay: qHTS Assay for Inhibitors of PDE-IV (AID 607; active means well fitted activation curve with a large enough effect in the main read-out, with a control signal flat, not every such curve was filed as active; further: % of control where 0% means no effect)
Summary of the method: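 ACTOne HEK293 cells carry a modified cAMP-gated CNG channel and express endogenous PDE4; plated 1000 cells/well, compounds up to 22.9 uM final. Membrane-potential dye fluorescence (ex 535/em 590) was read; parental cells received 10 uM forskolin + 100 uM RO 20-1724.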

[11] = qHTS Assay for Identification of Small Molecule Agonists for Hypoxia Response Element Signaling Pathway (AID 914; active means well fitted activation curve with a large enough effect in the signal ratio, with a control signal flat, not every such curve was filed as active; the % refers to the signal ratio; further: potency means the concentration at half of the fitted maximal effect; on activation: % of control where 0% means no effect); settings: ME-180 HRE-bla reporter, beta-lactamase ratio, CoCl2, 17 h; activation: stronger effect = higher value
Summary of the method: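 Reporter activity (beta-lactamase, CCF4 460nm/530nm ratio) in HRE-bla ME-180 cells is recorded after 17 h compound exposure with EC50 CoCl2 at 37 degrees Celsius. AC50 values come from titration data.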

[12] = qHTS Assay for Lipid Storage Modulators (AID 1519; calls by dose curve); settings: Drosophila S3 cells, BODIPY lipid droplet/cell ratio, laser cytometry, cells loaded with oleic acid; for activity change, negative = inhibition: at 57.5 µM (top of the series)
Summary of the method: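 Cells seeded at 5,000 per well were treated with compounds over a concentration series and loaded with oleic acid (400 uM, as added). Lipid droplet fluorescence (488 nm excitation, 500-530 nm channel) was read by laser-scanning cytometry and normalized to 20 uM Triacsin C.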

[13] = biological target: Dual specificity protein kinase CLK4 (Homo sapiens) (UniProt Q9HAZ1); assay: qHTS Assay for Inhibitors of CDC-like Kinase 4 (ADP-Glo Assay) (AID 1771); further: on the % scale 0 is the no-effect control and ±100 the full control effect; nearly all actives have a fitted effect of over 70% in size
Summary of the method: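 ADP production was read by ADP-Glo luminescence after residual ATP depletion, following 1 h room-temperature reaction of 25 nM Clk4, 1 uM ATP and 100 uM RS peptide with MgCl2, EGTA, DTT and Triton X-100.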

[14] = biological target: Dual specificity protein kinase CLK4 (Homo sapiens) (UniProt Q9HAZ1); assay: qHTS Assay for Inhibitors of CDC-like Kinase 4 (ADP-FP Assay) (AID 1795);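 further: recombinant human CLK4 phosphorylating RS repeat peptide at 1 µM ATP; on the % scale 0 is the no-effect control and ±100 the full control effect; nearly all actives have a fitted effect of over 60% in size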
Summary of the method: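 Kinase activity was followed as ADP output, converted from fluorescence polarization with a calibration curve. Reactions ran one hour at low ATP (1 uM) with RS peptide substrate.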

[15] = biological target: Ubiquitin carboxyl-terminal hydrolase 1 (Homo sapiens) (UniProt O94782); assay: Inhibitors of USP1/UAF1: Pilot qHTS (AID 504865);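 further: rhodamine fluorescence freed from ubiquitin-rhodamine substrate followed over time; top concentration of the series differs between compounds; on the % scale 0 is the no-effect control and ±100 the full control effect; nearly all actives have a fitted effect of over 35% in size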
Summary of the method: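 Enzyme-free wells gave the negative control, while test wells held 1nM USP1/UAF1 preincubated with compound for 15 min at room temperature. Ub-Rho at 150nM final started the reaction, and fluorescence at 480/540 nm was recorded kinetically.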

[16] = NFAT Signaling Pathway (AID 444; active means well fitted curve in either direction with a large enough effect, not every such curve was filed as active;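 further: carbachol stimulus at about its EC50 of 1 µM final; on the % scale 0 is the no-effect control and ±100 the full control effect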); settings: Jurkat NFAT-bla M1, carbachol, beta-lactamase ratio, 5 h; at 7.69 µM (top of the series) unless noted
Summary of the method: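 Read-out: CCF4 FRET ratio (460 nm/530 nm) after 1 h RT dye loading, used for %activity and AC50 from titration series. Cells: Jurkat NFAT-β-lactamase/M1 line, treated with compound plus 1 uM carbachol for 5 h, 37 °C.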

[17] = Stat Signaling Pathway (AID 446; active means well fitted curve in either direction with a large enough effect, not every such curve was filed as active); settings: ME-180 (cervical carcinoma) SIE beta-lactamase reporter, IL-6 stimulated, 5 h; at 7.69 µM (top of the series) unless noted
Summary of the method: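 Compound effects on IL-6-induced STAT reporter activity were measured in ME-180 cells. After overnight culture, cells were co-treated with 40 pM IL-6 for 5 hrs before beta-lactamase substrate loading at room temperature.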

[18] = biological target: Cytochrome P450 3A4 (Homo sapiens) (UniProt P08684); assay: qHTS Assay for Activators of Cytochrome P450 3A4 (AID 885); further: nearly all actives have a fitted effect of over 65% in size
Summary of the method: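 CYP3A4 activity: Luciferin-PPXE O-dealkylation, 25uM substrate, 200mM KPO4, RT throughout. Read-out is luciferase luminescence; higher values reflect activation.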

[19] = biological target: Dual specificity protein kinase CLK4 (Homo sapiens) (UniProt Q9HAZ1); assay: qHTS Assay for Inhibitors of CDC-like Kinase 4 (Kinase-Glo Assay) (AID 1770); further: on the % scale 0 is the no-effect control and ±100 the full control effect; nearly all actives have a fitted effect of over 65% in size
Summary of the method: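 Clk4 25 nM, RS peptide 100 uM, ATP 1 uM, pH 7.5 Tris, 10 mM MgCl2, 2.5 mM DTT; 4.5 h RT; ATP depletion read by Kinase-Glo luminescence.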

[20] = measured here: cell count channel max response
[21] = measured here: lipid channel max response

Chain of Cytochrome P450 1A2 (Homo sapiens) (P05177 whole entry, looked up): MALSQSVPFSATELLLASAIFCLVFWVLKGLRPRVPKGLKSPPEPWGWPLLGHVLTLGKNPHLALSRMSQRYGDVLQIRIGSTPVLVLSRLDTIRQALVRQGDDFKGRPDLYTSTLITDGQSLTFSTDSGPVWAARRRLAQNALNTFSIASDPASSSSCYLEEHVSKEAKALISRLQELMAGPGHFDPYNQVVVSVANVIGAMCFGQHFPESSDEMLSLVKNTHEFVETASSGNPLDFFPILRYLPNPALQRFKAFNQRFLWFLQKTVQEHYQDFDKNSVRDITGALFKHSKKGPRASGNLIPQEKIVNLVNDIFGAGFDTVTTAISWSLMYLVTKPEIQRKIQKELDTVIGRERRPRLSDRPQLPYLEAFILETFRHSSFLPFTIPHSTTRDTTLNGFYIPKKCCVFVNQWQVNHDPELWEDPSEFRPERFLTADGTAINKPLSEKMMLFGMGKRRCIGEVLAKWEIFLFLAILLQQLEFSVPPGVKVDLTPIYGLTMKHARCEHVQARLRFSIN
Chain of 3',5'-cyclic-AMP phosphodiesterase 4B (Homo sapiens) (Q07343 whole entry, looked up): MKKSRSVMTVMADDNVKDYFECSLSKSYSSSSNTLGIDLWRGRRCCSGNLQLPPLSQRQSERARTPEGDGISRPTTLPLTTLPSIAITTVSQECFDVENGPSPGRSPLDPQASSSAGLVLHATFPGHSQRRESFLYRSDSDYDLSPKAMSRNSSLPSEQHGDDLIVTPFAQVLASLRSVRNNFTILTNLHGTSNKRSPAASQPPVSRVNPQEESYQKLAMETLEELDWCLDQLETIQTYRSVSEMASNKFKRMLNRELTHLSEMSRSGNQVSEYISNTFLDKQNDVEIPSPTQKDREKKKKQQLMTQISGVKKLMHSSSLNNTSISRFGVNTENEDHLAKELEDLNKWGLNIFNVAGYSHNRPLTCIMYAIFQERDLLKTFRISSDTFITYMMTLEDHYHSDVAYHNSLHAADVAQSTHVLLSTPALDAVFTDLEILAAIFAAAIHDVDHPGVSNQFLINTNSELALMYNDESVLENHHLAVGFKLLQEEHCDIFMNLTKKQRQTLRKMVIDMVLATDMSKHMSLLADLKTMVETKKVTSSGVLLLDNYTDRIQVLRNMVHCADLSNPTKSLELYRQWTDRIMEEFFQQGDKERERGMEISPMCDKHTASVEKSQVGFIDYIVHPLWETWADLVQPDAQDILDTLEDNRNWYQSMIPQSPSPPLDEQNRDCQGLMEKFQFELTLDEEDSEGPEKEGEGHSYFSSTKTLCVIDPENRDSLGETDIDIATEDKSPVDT
Chain of Dual specificity protein kinase CLK4 (Homo sapiens) (Q9HAZ1 whole entry, looked up): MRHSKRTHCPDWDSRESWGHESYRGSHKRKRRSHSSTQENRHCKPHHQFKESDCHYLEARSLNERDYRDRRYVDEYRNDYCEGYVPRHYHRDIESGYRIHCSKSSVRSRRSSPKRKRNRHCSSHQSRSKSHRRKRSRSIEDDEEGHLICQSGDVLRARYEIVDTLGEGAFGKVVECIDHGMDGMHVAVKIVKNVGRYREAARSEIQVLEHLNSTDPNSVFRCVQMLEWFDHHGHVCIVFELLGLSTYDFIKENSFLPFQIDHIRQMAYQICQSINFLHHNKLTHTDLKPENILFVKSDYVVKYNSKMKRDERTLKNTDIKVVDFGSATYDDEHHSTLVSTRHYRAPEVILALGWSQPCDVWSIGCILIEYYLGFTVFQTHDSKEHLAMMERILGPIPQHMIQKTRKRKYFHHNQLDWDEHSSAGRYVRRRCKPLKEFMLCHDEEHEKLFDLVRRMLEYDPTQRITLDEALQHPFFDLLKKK
Chain of Lysosomal acid glucosylceramidase (Homo sapiens) (P04062 whole entry, looked up): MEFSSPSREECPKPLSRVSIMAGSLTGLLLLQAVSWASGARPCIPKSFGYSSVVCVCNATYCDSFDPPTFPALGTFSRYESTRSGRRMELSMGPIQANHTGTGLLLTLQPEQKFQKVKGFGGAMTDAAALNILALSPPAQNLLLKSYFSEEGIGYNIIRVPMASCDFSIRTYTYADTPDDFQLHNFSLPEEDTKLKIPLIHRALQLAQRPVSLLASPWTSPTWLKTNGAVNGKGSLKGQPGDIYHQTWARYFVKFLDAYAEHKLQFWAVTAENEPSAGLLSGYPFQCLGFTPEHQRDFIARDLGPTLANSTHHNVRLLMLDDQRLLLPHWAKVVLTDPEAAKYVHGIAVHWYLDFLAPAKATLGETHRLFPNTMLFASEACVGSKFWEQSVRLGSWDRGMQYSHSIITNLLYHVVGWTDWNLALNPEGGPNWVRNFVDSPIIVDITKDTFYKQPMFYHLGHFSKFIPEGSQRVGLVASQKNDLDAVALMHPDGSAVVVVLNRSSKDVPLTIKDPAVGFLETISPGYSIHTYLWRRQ
Chain of Glucocorticoid receptor (Homo sapiens) (P04150 whole entry, looked up, the tested form may be a part): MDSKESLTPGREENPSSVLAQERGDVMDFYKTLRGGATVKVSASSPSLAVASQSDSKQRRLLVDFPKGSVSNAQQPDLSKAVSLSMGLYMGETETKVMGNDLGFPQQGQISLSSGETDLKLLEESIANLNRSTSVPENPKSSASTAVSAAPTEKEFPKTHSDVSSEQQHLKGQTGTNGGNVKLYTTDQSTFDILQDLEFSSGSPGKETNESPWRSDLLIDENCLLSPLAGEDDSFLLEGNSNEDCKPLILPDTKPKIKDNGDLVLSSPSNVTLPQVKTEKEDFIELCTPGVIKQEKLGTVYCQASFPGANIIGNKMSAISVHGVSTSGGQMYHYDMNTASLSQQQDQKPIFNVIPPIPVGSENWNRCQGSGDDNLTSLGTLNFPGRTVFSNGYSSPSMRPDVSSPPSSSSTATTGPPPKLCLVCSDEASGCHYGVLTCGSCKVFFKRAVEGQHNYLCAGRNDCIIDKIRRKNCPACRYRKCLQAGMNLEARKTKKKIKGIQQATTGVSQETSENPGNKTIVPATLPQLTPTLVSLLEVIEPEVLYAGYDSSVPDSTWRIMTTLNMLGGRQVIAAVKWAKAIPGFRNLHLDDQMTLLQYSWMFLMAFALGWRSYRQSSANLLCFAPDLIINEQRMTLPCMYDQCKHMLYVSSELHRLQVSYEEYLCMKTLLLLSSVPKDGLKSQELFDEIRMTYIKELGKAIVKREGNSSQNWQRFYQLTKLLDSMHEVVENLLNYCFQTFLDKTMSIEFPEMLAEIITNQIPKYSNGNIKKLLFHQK
Chain of Ubiquitin carboxyl-terminal hydrolase 1 (Homo sapiens) (O94782 whole entry, looked up): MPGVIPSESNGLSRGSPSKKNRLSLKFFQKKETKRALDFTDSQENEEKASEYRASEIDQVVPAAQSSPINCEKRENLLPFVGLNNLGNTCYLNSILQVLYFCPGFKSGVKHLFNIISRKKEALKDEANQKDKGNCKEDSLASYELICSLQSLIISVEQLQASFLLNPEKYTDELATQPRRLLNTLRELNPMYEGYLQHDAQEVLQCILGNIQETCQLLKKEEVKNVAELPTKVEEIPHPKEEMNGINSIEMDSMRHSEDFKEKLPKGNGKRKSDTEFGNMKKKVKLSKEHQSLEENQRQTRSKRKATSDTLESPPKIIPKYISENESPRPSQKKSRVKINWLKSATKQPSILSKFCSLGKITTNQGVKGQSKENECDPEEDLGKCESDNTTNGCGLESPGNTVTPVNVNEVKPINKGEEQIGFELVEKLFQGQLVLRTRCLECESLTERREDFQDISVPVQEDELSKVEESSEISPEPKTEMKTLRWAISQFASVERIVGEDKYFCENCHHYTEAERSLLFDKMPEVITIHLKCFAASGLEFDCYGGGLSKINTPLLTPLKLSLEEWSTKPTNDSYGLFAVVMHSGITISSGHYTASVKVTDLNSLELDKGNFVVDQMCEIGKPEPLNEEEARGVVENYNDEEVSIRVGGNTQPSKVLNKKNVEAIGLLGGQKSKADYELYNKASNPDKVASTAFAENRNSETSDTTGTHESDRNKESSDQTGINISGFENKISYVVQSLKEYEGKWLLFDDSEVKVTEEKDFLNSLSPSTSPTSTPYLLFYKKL
Chain of Cytochrome P450 3A4 (Homo sapiens) (P08684 whole entry, looked up): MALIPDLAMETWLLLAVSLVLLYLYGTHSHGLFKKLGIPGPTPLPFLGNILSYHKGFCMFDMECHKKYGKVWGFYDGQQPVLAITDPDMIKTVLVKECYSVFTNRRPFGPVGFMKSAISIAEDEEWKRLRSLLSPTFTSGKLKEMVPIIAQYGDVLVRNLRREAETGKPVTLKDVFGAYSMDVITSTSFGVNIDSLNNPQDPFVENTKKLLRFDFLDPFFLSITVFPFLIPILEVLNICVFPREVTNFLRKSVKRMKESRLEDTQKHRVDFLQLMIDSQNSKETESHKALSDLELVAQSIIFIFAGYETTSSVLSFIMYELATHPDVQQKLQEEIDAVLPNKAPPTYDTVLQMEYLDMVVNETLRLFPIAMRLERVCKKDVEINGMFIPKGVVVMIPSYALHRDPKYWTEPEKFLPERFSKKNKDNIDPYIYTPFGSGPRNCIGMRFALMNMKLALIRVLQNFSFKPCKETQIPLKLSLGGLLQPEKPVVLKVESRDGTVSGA

Cc1ccc(C(=O)N/C(=C\c2cccs2)c2nc3ccccc3[nH]2)cc1
inactive: Potency [1] | Potency [2] | max response [3] 8.84%

COc1ccc(-c2nc3cnc(N4CCN(C)CC4)nc3n(-c3ccc(OC)cc3)c2=O)cc1
inactive: Potency [4] > 11.4 µM | activity change, negative = inhibition [5] 41.4% | Potency [7] > 9.22 µM | Potency [8] > 46 µM | outcome [9] | Potency [10] | activity change, negative = inhibition [12] 3.89% | Potency [13] | Potency [14] | Potency [15] | Potency [1] | Potency [2]
active: Potency [6] 15.8 µM | Potency [11] 3.16 µM
28.9%: max response [12, 20]
29.8%: max response [12, 21]

COc1ccc(NC(=O)N2CCC3(CC2)CCN(S(=O)(=O)c2ccccc2)CC3)cc1
inactive: Potency [4] > 11.4 µM | activity change, negative = inhibition [5] -24% | activity change, negative = inhibition [16] -21.7% | activity, negative = inhibition [17] -16.7% | Potency [8] > 46 µM | outcome [9] | Potency [10] | Potency [18] | activity change, negative = inhibition [12] 2.68% | Potency [1] | Potency [2] | max response [3] -18.8%
active: Potency [6] 31.6 µM
2.58%: max response [12, 20]
8.36%: max response [12, 21]

CN1CCN(c2nc(-c3ccccc3C(F)(F)F)nc3ccccc23)CC1
inactive: Potency [4] > 11.4 µM | activity change, negative = inhibition [5] -3.47% | activity change, negative = inhibition [16] -6.69% | activity, negative = inhibition [17] -4.43% | Potency [7] > 46 µM | Potency [8] > 46 µM | Potency [10] | Potency [18] | activation [11] -4.44% | Potency [19] | Potency [13] | Potency [14] | Potency [15] | Potency [1] | max response [3] 16.6%
active: Potency [6] 10 µM | Potency [2] 14.1 µM
